Compound activity as filed in PubChem.
This is one part of a sample in which hits are shown more often than they occur.
AmpC detergent – AmpC beta-lactamase inhibition with detergent present; AmpC hydrolysis of nitrocefin, absorbance 480 nm, 0.01% Triton; P00811; AID 485294; Potency, µM (highest dose often 114 µM), inactives show top-dose activity change, negative = inhibition, usual class: inhibitors; 370,000 tested, 0.041% active;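 further: potency means the concentration at half of the fitted maximal effect; 0% = no-compound wells and -100% = no-enzyme wells; nearly all actives have a fitted effect of over 25% in size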
Target sequence (P00811 whole entry, looked up): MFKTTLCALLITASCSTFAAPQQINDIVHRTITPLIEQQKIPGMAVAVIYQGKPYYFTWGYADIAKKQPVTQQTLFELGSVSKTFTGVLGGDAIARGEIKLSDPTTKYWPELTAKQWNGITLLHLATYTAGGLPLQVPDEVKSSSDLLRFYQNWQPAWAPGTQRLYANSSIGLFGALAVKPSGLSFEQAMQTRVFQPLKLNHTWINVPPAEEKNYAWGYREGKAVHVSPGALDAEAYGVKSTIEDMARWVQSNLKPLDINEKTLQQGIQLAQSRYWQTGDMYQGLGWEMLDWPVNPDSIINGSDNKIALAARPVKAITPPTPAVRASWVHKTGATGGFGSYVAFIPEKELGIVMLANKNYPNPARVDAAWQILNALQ
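20 mM phosphate pH 7.0 + 0.01% (detergent screen) or 0.0001% Triton X-100; 5.3 nM AmpC reagent; cpd preinc 15 min RT; nitrocefin (800 uM stock) to start; A480 q20 s × 4 min; Activity was normalised to no-enzyme and no-compound control wells.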
SARS PLP yeast – inhibitors of SARS-CoV papain-like protease in yeast; 330,000 tested, 0.19% active; S. cerevisiae expressing SARS-CoV PLpro, growth rescue; Potency, µM (doses to about 32.9 µM), without a hit: at the top dose activity, positive = growth rescue, usual class: activators; calls by dose curve; further: potency means the concentration at half of the fitted maximal effect; 0% is about no effect; nearly all actives have a fitted effect of over 55% in size
AmpC inh no detg – blocks E. coli AmpC beta-lactamase in detergent-free assay | AID 485341 | Potency, µM (top dose mostly 57.1 µM), for the others: at the top dose activity change, negative = inhibition, usual class: inhibitors | AmpC nitrocefin hydrolysis, absorbance 480 nm, 0.0001% Triton | 330,000 tested, 0.52% active;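 further: potency means the concentration at half of the fitted maximal effect; plate controls were no compound for no effect and no enzyme for full effect; nearly all actives have a fitted effect of over 20% in size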
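20 mM phosphate pH 7.0 + 0.01% (detergent screen) or 0.0001% Triton X-100; 5.3 nM AmpC reagent; cpd preinc 15 min RT; nitrocefin (800 uM stock) to start; A480 q20 s × 4 min; Activity was normalised to no-enzyme and no-compound control wells.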
Shiga toxin inh – blocks Shiga toxin action in Vero cells. inhibition, % at 38.7 µM. 290,000 tested, 9.2% active. Vero cells, Shiga toxin protein synthesis inhibition reporter; in the data active means inhibition mostly above about 28%, no sharp cut-off; inactive means mostly below about 43%; further: 0% is about no effect
Cycloheximide cs – affects cycloheximide protein synthesis inhibition readout, counter-screen. 300,000 tested, 12% active. max response, %. cell reporter, cycloheximide protein synthesis inhibition counterscreen; in the data active means max response mostly above about 13%, no sharp cut-off; inactive means mostly below about 14%; further: read at 38.3 µM for the half of the compounds with a filed dose; 0% is about no effect
AMA1 RON2 block – AMA1-RON2 (P. falciparum) interaction inhibition; AlphaScreen AMA1-biotinylated RON2 peptide binding; Potency, µM (top dose mostly 58.2 µM), for the others: at the highest dose activity change, negative = inhibition, hits mostly inhibitors; 360,000 tested, 0.2% active;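 further: potency means the concentration at half of the fitted maximal effect; 0% = vehicle wells and -100% = peptide control; nearly all actives have a fitted effect of over 45% in size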
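AMA1 (3D7) with his tag at 25 nM final met compounds first, then biotinylated RON2 peptide at 25 nM; detection used donor plus acceptor beads, 10 µg/mL apiece, read by AlphaScreen after 30 min at room temperature.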
* = called active by the depositor; ? = inconclusive; . = not tested or not shown; ! = repeats disagree; [ ] = another dose, or the depositor's remark. Unless noted, the call rests on the fitted dose curve; in most records, active means well fitted curve in the direction sought with a large enough effect; inconclusive means small, poorly fitted or top-dose-only effect, or another doubt; inactive means no such curve, though single readings can be large; an effect the other way counts as inactive or inconclusive.

SMILES | AmpC detergent | SARS PLP yeast | AmpC inh no detg | Shiga toxin inh | Cycloheximide cs | AMA1 RON2 block
O=C1C2CCCCN2C(=O)N1CCCN1CCN(c2ccc(F)cc2)CC1 (centres undefined) | -17.7% | 4.4% | -8.9% | . | -2.9 | 7.4%
O=[N+]([O-])c1ccc2nonc2c1Nc1ccccc1 | -0.7% | 6.2% | -13.6% | 42.6 | 23.2* | -21.6%
COCCNC(=O)c1cc(-c2ccc3c(c2)OCO3)on1 | -14.0% | ? | -11.4% | 98.2* | 28.5* | -4.6%
COc1ccc(NC(=O)COc2coc(CN3CCCc4ccccc43)cc2=O)cc1 | -1.6% | -1.6% | -16.6% | . | . | -19.8%
O=C(O)c1ccccc1-c1ccc(/C=c2\sc3nc4cc(Br)cnc4n3c2=O)o1 | -0.1% | 5.6% | -38.0% | -20.3 | -0.4 | 10.6µM*
COc1ccccc1C(=O)Nc1cc(-c2ccc(C)cc2)no1 | -1.5% | -2.9% | -3.6% | 83.0* | 24.6* | 21.0%
COc1ccc2oc(=O)c(C(=O)Nc3cccc(C)c3)cc2c1 | 3.9% | 0.6% | -18.0% | 49.1* | 43.5* | 8.0%
Cc1cc(C)c(NC(=O)CSc2ncc3c(n2)-c2cc(Cl)ccc2N(C)S3(=O)=O)c(C)c1 | 10.2% | . | . | . | . | .
COC(=O)Cc1csc(Nc2ccc(Cl)cc2)n1 | -12.6% | -82.7% | -35.9% | 35.7 | 22.1* | -6.4%
O=C(c1cccc([N+](=O)[O-])c1)N1CCN(C/C=C/c2ccccc2)CC1 | 8.9% | -0.2% | 110.7% | 16.6 | 11.3 | -10.5%
O=C(Nc1cc(=O)[nH]c2nc(-c3ccccc3)nn12)c1ccccc1Cl | 2.3% | 3.6% | -13.8% | 20.5 | 1.3 | -6.0%
CCc1cccc(C)c1NC(=O)CC(C)(C)CC(=O)O | -7.5% | -0.1% | -8.1% | -10.5 | -0.9 | -10.8%
CCC1=NN(C(=O)c2ccccc2O)C(O)(c2ccccc2)C1 (centres undefined) | 0.9% | -0.3% | -55.5% | 77.3* | 31.0* | 3.3%
COc1ccc2c(=O)cc(-c3ccccc3F)oc2c1 | -4.5% | -0.5% | -9.3% | 53.5* | 40.6* | 7.9%
O=c1c(Cl)c(N/N=C/c2ccc(Cl)cc2)cnn1-c1ccccc1 | -10.3% | -67.6% | -10.0% | -3.8 | -0.8 | -19.5%
Nc1c(-c2cccc(Cl)c2)cnn1-c1cccc(C(F)(F)F)c1 | 0.5% | -36.1% | -28.0% | 58.5* | 31.2* | -0.8%
O=C(Nc1cccc([N+](=O)[O-])c1)Nc1cccs1 | 0.5% | -7.0% | -47.1% | 37.2 | 32.3* | -7.8%
COc1ccc(-c2nc(-c3ccc(NC(=O)c4ccc(Br)o4)cc3)no2)cc1OC | -2.2% | -2.0% | -0.2% | 46.1* | 29.1* | -6.5%
Cc1ccsc1C1NC(=O)c2ccccc2N1 (centres undefined) | -7.0% | 3.5% | -26.7% | 22.3 | 22.8* | 3.4%
COc1ccc(NC(=O)c2cc3ccccc3o2)cc1 | -1.5% | -9.0% | -33.7% | 93.9* | 39.2* | -6.4%
COc1ccc([C@H]2N[C@]3(CCCN(Cc4ccc(F)cc4)C3=O)[C@H]3C(=O)N(C)C(=O)[C@@H]23)cc1 | . | . | . | . | . | -2.6%
O=C(NCc1ccco1)c1ccc(N2CCCC2=O)cc1 | -6.1% | -3.2% | -15.4% | 22.5 | 8.5 | 0.1%
O=C(COC(=O)c1ccc2[nH]c3c(c2c1)CCCC3)Nc1ccccc1 | 7.0% | -8.6% | -36.1% | 41.7* | 15.7* | -18.8%
CCc1ccc(/C=C2/SC(N3CCOCC3)=NC2=O)cc1 | 2.7% | -1.9% | 33.8% | 26.0 | 11.3 | 3.3%
Cc1ccc(-n2ncc3c(NNC(=O)c4ccccc4C)ncnc32)cc1 | 2.1% | . | . | . | . | .
SMILES | AmpC detergent | SARS PLP yeast | AmpC inh no detg | Shiga toxin inh | Cycloheximide cs | AMA1 RON2 block
CC(C)=CCC/C(C)=C/CCC(C)NCCN1CCNCC1 (centres undefined) | ? | 0.2% | 58.7% | -5.8 | -3.6 | .
COc1cc(Cl)c(NC(=O)c2cc(CN3CCCC3)on2)c(OC)c1 | 4.7% | . | . | . | . | .
COc1ccc(C(=O)N2N=C(c3ccccc3)CC2(O)C(F)(F)F)cc1 (centres undefined) | 9.3% | -10.0% | -11.1% | 12.7 | 6.5 | 58.2%
CC(C)c1ccc(/C=N/NC(=O)c2ccc(-n3cnnn3)cc2)cc1 | -18.8% | -1.5% | -24.2% | . | . | 7.2%
CC(C)(C)OC(=O)N/N=C/c1ccc(N2CCOCC2)s1 | -1.4% | 7.6% | -3.5% | 88.6* | 55.3* | 1.8%[2.32 µM]
COC(=O)c1sccc1S(=O)(=O)N1CCN(c2ccccc2OC)CC1 | 18.9% | . | . | . | . | .
O=C(N/N=C\c1ccco1)Nc1cccc(Cl)c1 | 3.1% | -6.0% | -25.2% | 142.5* | 79.9* | -13.1%
